# PNC inhibitor: inhibitors of perinucleolar compartment assembly; AID 2417; PC3M PTB-GFP, PNC prevalence imaging, 16 h; stronger effect = lower value; activity change (PNC), negative = inhibition, % at 10 µM; 140,000 tested, 3.1% active;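 active = readout at or below -70, meaning at least 70% loss of cells showing the perinucleolar compartment, a nuclear body marking cancer cells; inconclusive = readout between -30 and a set limit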
#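 PC3M cells stably expressing PTB-GFP, 750–1000 cells/well, treated 16 h at 37 °C with compound (23 nl of library stock), in duplicate. After paraformaldehyde fixation and Hoechst stain, imaged at 20x; PNC prevalence scored by image analysis.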
# ALDH1A1 inh: inhibitors of human aldehyde dehydrogenase 1A1; P00352; Purified ALDH1A1, NADH fluorescence, propionaldehyde substrate; Potency, µM (top dose mostly 75.3 µM), usual class: inhibitors; 220,000 tested, 7.3% active; AID 1030
# Target sequence (P00352 whole entry, looked up): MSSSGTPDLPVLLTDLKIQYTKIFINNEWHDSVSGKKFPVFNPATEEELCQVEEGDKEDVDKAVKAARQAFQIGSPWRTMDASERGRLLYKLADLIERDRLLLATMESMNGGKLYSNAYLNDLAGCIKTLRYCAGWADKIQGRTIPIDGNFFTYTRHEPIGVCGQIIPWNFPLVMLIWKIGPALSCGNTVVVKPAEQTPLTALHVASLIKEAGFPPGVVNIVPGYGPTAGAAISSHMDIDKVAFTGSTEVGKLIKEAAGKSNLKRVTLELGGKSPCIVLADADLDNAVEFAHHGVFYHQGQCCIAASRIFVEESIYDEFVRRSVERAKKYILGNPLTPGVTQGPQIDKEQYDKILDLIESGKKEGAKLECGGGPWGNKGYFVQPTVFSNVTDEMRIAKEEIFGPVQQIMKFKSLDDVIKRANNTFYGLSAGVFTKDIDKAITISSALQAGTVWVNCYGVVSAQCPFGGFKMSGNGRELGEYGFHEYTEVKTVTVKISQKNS
# HPGD inh: blocks human HPGD enzyme activity. P15428. purified HPGD, NADH fluorescence kinetic, PGE2 substrate. Potency, µM, usual class: inhibitors. 150,000 tested, 4.3% active. AID 894
#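 NADH formation kinetics: reaction with 30 uM PGE2 and 1 mM NAD+ (final), 20 nM enzyme, Tris-HCl pH 8 with Tween 20, after 15 min compound preincubation at room temperature. Fluorescence change, last versus first of five reads.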
# IMPase Li inh: membrane-permeable IMPase blocker, potentiated with lithium. 210,000 tested, 0.35% active. CHO-M1 cells, IP1 TR-FRET (IP-One), carbachol + lithium. Potency, µM (series often up to 59.4 µM), actives largely listed as inhibitors; active = well fitted curve in the direction sought with a large enough effect; inconclusive = small, poorly fitted or top-dose-only effect, or another doubt; inactive = no such curve, though single readings can be large; an effect the other way counts as inactive or inconclusive;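 also: IP1 builds up when IMPase is blocked and the TR-FRET signal falls; nearly all actives have a fitted effect of over 50% in size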
#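 IP1 accumulation measured by competitive TR-FRET in lysed CHO-M1 cells after 30 min compound exposure at 37C, with a small lithium addition to potentiate weak responses. Hill-equation AC50 from ratio and donor-channel data.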
# IMPase cell inh: IMPase inhibition in cells. AID 901. 120,000 tested, under 10 active. CHO-M1 cells, IP1 accumulation, HTRF TR-FRET ratio. P97697. inhibition (IP1 accumulation), % at 46.1 µM; active = well fitted curve in the direction sought with a large enough effect in the signal ratio, not every such curve was filed as active; inconclusive = small, poorly fitted or top-dose-only effect, or a change in a side signal; inactive = no such curve, though single readings can be large or run the other way; the % refers to the signal ratio;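 also: cells stimulated with carbachol in lithium chloride buffer; higher means more IMPase inhibition seen as more IP1 and lower FRET ratio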
# Target sequence (P97697 whole entry, looked up): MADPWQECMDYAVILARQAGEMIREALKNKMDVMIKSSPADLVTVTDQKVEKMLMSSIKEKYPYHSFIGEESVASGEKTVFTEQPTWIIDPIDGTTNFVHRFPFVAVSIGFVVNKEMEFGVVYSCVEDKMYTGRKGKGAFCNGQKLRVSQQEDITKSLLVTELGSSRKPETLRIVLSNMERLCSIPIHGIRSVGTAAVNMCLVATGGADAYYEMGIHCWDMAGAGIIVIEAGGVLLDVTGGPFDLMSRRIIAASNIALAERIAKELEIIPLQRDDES
#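 In this qHTS, compounds (final up to 46 uM) act on CHO-M1 cells that are then activated through the M1 receptor with carbachol, in pH 7.4 buffer containing 50 mM LiCl, for 30 min. IP1 accumulation is quantified by the IP-One immunoassay.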
# NPSR antag: blocks cAMP signaling of the human neuropeptide S receptor | CHO-NPSR cells, cAMP TR-FRET, antagonist mode | Potency, µM (series often up to 38.3 µM), hits mostly inhibitors | 220,000 tested, 1% active | AID 1461; active = well fitted curve in the direction sought with a large enough effect; inconclusive = small, poorly fitted or top-dose-only effect, or another doubt; inactive = no such curve, though single readings can be large; an effect the other way counts as inactive or inconclusive; also: nearly all actives have a fitted effect of over 50% in size
# Numbers stand for hits; i = inactive; ? = inconclusive; nt = no result given; ! = a repeat was not active; [ ] = another dose, or the depositor's remark. Shown are actives, neighbours in structure and some others; about 11% of the full set was active somewhere. Unless noted, calls follow the shape of the dose curve; as a rule, active = well fitted inhibition curve with a large enough effect (not every such curve was filed as active); inconclusive = small, poorly fitted or top-dose-only effect, or another doubt; inactive = no such curve, though single readings can be large or run the other way.
SMILES,PNC inhibitor,ALDH1A1 inh,HPGD inh,IMPase Li inh,IMPase cell inh,NPSR antag
COc1ccc(-c2cn(-c3ccccc3)c3[n+]2CCS3)cc1,i,i,i,i,nt,i
CCOC(=O)c1c(C)[nH]c(C)c1C(=O)CSc1nnc(-c2ccco2)n1Cc1ccccc1,i,16µM,i,i,i,?
COC(=O)c1ccc(CC(=O)c2c(C)cc(O)cc2O)o1,i,28µM,nt,nt,i,i
COC(=O)c1ccccc1NC(=O)CSc1nnnn1-c1ccc(C)cc1C,i,?,i,10µM,i,i
CCc1ccc(C(=O)CSc2n[nH]c(C)n2)cc1,i,11µM,35µM,i,i,i
CCOc1ccc(OCCSc2nnnn2C2CCCCC2)cc1,i,16µM,i,i,i,i
COCCNC(=O)CN(CCc1ccccc1)S(=O)(=O)c1ccc(OC)cc1,i,?,i,i,i,i
CCN(C(=O)c1ccc(Cl)cc1[N+](=O)[O-])c1ccccc1C,nt,i,nt,i,nt,i
Cc1ccc(OCC(=O)N2CCCCCC2)c(C)c1,?,i,i,i,i,i
COC(=O)[C@@H]1CCCN1Cc1c(C(=O)N2CCCCC2)nc2c(C)cccn12,nt,i,nt,i,nt,i
CCOC(=O)CSC1=C(C#N)C(c2ccccc2)C(C(C)=O)=C(C)N1 (stereo not given),i,32µM,i,i,i,i
Cc1cc(C)n(-c2nc(C)nc3c2cnn3-c2ccccc2)n1,-96,i,?,?,i,i
Cc1cc(C)cc(NC(=O)c2cc(S(=O)(=O)NCc3ccco3)ccc2F)c1,i,i,nt,nt,i,i
Cn1cc(/C=N/n2cnc3scc(-c4ccccc4)c3c2=O)c2ccccc21,-113,?,i,i,i,i
CC(=O)c1ccc(NC(=S)NC2CCCC(C)C2C)cc1 (stereo not given),nt,?,nt,i,nt,i
N#CCSc1nnc(CNc2ccc(F)cc2)o1,i,i,i,i,i,i
O=C(Nc1nnc(-c2ccco2)s1)c1ccccc1,i,25µM,i,i,i,i
COc1ccc(OC)c(C(=O)CN2C(=O)NC(C)(c3ccccc3)C2=O)c1 (stereo not given),i,i,i,i,i,i
O=C1CN(C(=O)COC(=O)CNC(=O)c2ccc(Br)o2)c2ccccc2N1,nt,?,nt,i,nt,i
COC(=O)c1sc(S(=O)(=O)NCc2cccs2)c(C(=O)OC)c1C,-110.6,14.1µM,i,i,i,i
OCCN1CCOCCN(CCO)CCN(CCO)CC1,i,i,i,i,i,i
CC(C)CSc1ncc(-c2cccc(C(F)(F)F)c2)cn1,i,22.4µM,i,i,i,i
Cc1cc(C(=O)COC(=O)Cc2n[nH]c(=O)c3ccccc23)c(C)n1-c1cccc(C(F)(F)F)c1,i,7.9µM,i,i,i,?
NNC(=O)c1ccc(Oc2cc(Cl)cc(Cl)c2)o1,nt,0.159µM,nt,nt,nt,i
COc1ccc(C(=O)NC(=S)Nc2ccc(Cc3ccncc3)cc2)cc1,nt,14µM,nt,i,nt,i
SMILES,PNC inhibitor,ALDH1A1 inh,HPGD inh,IMPase Li inh,IMPase cell inh,NPSR antag
CC(C)O,nt,?,i,i,nt,nt
Cc1ccc(C(=O)CSc2nc(C(C)C)nc3ccccc23)cc1,nt,28.2µM,nt,i,nt,i
CN(CC(=O)N1CCN(c2ncccn2)CC1)S(=O)(=O)c1ccc(Cl)cc1,nt,i,nt,i,nt,i
CCOC(=O)c1cnn(-c2ccccc2)c1-n1cccc1C(=O)C(=O)Nc1ccccc1C(F)(F)F,i,i,i,i,i,i
Cc1ccc(S(=O)(=O)NCCCC(=O)C=[N+]=[N-])cc1,-109,13µM,i,i,i,i
CCCn1cnc2c(sc3nc4c(cc32)CSC(C)(C)C4)c1=O,?,0.56µM,i,i,i,i
COc1cc(NC(=O)C(=O)NCCN(C)C)c(OC)cc1Cl,nt,i,nt,i,nt,i
COC(=O)Cc1ccc(NC(=S)NCc2ccc(F)cc2)cc1,?,i,nt,nt,i,i
Cc1sc2ncnc(NCc3ccccc3)c2c1C,i,i,i,?,i,i
CC1CCN(C(=O)CSCc2ccc(Cl)cc2)CC1,i,i,i,i,i,i
COCCNC(=O)CN1CCCCCC1,nt,?,nt,i,nt,i
Cc1ccc2cc(/C=C(\C#N)C(N)=O)c(N3CCCCC3)nc2c1,i,11µM,i,i,nt,i
CC(NC(=O)COC(=O)c1ccc2ccccc2n1)C1CC2CCC1C2 (stereo not given),nt,?,nt,i,nt,i
O=C1CCCN1CC(O)CS(=O)(=O)c1ccccc1 (stereo not given),i,i,i,i,i,i
CCc1cc(C(=O)c2ccc(OC)cc2)c(NC(=O)CN2CCCCC2)s1,nt,nt,nt,nt,nt,i[7.67 µM]
Cn1c(-c2ccccc2)cnc1SCC(=O)N1CCCc2ccccc21,?,10µM,i,i,nt,i
COc1ccc(C(=O)CSc2nn3c(=O)c(C(C)(C)C)nnc3s2)cc1,?,0.4µM,i,i,i,i
c1ccc(OCc2nnc3n2N=C(c2ccccc2)CS3)cc1,nt,10µM,nt,i,nt,i
COC(=O)CN1C(=O)C(O)(CC(=O)c2ccc(C)cc2)c2cc(Br)ccc21 (stereo not given),i,20µM,i,i,i,i
CC[C@H](C)C(=O)O[C@H]1CCC=C2C=C[C@H](C)[C@H](CC[C@@H]3C[C@H](O)CC(=O)O3)[C@H]21,nt,i,i,i,i,nt
CC(NC(=O)C1CCCN(S(=O)(=O)c2cnc[nH]2)C1)c1ccccc1 (stereo not given),-81,i,i,i,i,i
O=C(O)C1CSC2c3ccccc3C(=O)N12 (stereo not given),?,7.5µM,?,i,i,i
COc1ccc(N=C2SC(CC(=O)Nc3ccccc3)C(=O)N2Cc2ccco2)cc1 (stereo not given),i,?,nt,nt,i,?
C=CCN=C1SC(CC)C(=O)N1S(=O)(=O)c1ccc(C)cc1 (stereo not given),i,6.31µM,i,i,i,i
Cc1ccc(N2C(=O)[C@@H]3C(c4ccc(F)cc4)=NO[C@@H]3C2=O)cc1,-95,i,i,i,i,i
SMILES,PNC inhibitor,ALDH1A1 inh,HPGD inh,IMPase Li inh,IMPase cell inh,NPSR antag
O=S(=O)(Nc1nccs1)c1ccc(F)cc1,nt,i,nt,i,nt,i
O=C(Nc1nncs1)c1ccc(S(=O)(=O)c2ccccc2)cc1,-117,i,i,i,i,i
CCn1cc(C(=O)N2CCN(c3ccc(OC)cc3)CC2)c(=O)c2cc(S(=O)(=O)N3CCCCC3)ccc21,nt,11µM,nt,i,nt,i
CN(CC(=O)N1CCCCC1)S(=O)(=O)c1cccc2cccnc12,i,?,15.8µM,i,i,i
COc1ccc(Cc2noc(CN3CCN(Cc4cccc(Cl)c4)CC3)n2)cc1OC,nt,8.9µM,nt,i,nt,i
N#CC1=C2SCN(Cc3ccco3)CN2C(=O)CC1c1ccc(Cl)cc1 (stereo not given),i,15.8µM,11.2µM,i,i,i
O=C(CN1CCN(c2ccccc2)CC1)Nc1cccc(C(F)(F)F)c1,i,i,i,i,i,i
Nc1c(C(=O)O)sc2nc(-c3ccccc3)cc(-c3ccc(F)cc3)c12,nt,nt,nt,nt,nt,i[7.67 µM]
Cn1ncc(Cl)c1C(=O)NCc1cc(C(C)(C)C)n[nH]1,i,i,17.8µM,i,nt,i
O=C(COCCOCC(=O)N(c1ccccn1)C1CCCCC1)N(c1ccccn1)C1CCCCC1,-100,i,i,i,i,i
Cc1occc1C(=O)NN1C(=O)C2C3CCC(O3)C2C1=O (stereo not given),-102.2,i,i,i,nt,i
